Most compounds without a hit are left out; they make up all but 16% or so of the library.
TDP1 cell CPT: qHTS for Inhibitors of human tyrosyl-DNA phosphodiesterase 1 (TDP1): qHTS in cells in presence of CPT. chicken DT40 Tdp1-/-;hTDP1 cells + 20 nM CPT, ATP luminescence, 48 h. Potency, µM (series often up to 46.2 µM), hits mostly inhibitors. 420,000 tested, 12% active. AID 686979, 2013; also: nearly all actives have a fitted effect of over 55% in size
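Chicken DT40 Tdp1-/- cells stably complemented with human TDP1 were seeded at 400 cells/well in medium containing 20 nM camptothecin, exposed to pin-transferred compounds, and grown at 37 °C for at least 48 hr. Viability was read as ATP luminescence.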
TDP1 inh: qHTS Assay for Inhibitors of Tyrosyl-DNA Phosphodiesterase (TDP1). AID 485290, 2010. Tyrosyl-DNA phosphodiesterase 1 (Homo sapiens), Q9NUW8. recombinant TDP1, AlphaScreen DNA substrate cleavage. 350,000 tested, 0.28% active. Potency, µM (highest dose often 130 µM), most hits filed as inhibitors; also: nearly all actives have a fitted effect of over 40% in size
Target sequence (Q9NUW8 whole entry, looked up): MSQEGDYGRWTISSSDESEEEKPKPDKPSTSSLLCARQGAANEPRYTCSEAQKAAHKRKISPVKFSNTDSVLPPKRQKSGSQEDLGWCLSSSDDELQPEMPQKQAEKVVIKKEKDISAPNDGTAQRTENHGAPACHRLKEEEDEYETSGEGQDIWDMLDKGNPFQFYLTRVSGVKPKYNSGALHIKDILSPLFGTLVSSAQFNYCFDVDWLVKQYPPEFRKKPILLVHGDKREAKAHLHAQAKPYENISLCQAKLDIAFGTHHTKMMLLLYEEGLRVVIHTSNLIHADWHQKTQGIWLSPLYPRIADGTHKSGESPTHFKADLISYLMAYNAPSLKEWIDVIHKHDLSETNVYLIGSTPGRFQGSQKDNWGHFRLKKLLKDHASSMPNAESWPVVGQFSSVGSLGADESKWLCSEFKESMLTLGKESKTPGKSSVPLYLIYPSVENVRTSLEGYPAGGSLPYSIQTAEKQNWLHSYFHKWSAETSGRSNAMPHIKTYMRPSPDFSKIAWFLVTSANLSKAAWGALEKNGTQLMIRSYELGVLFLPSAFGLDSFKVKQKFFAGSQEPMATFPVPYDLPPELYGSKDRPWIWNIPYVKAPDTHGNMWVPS
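Steps: enzyme plus compound, 15 min RT; add biotin/phosphotyrosine-FITC oligonucleotide (15 nM final), react 5 min; add donor/acceptor beads (10 ug/ml final), 10 min; read AlphaScreen. Tdp1 at 1 nM final.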
miR-21 reporter: qHTS Assay for Modulators of miRNAs and/orActivators of miR-21 | HeLa miR-21 FLuc reporter, luciferase, 48 h | Potency, µM (series often up to 38.3 µM), usual class: activators | 340,000 tested, under 10 active | AID 2288, 2010;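 also: miR-21 action dims this reporter so a rising signal means less miR-21 action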
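Luminescence from a firefly luciferase reporter carrying a miR-21 binding site downstream, stably expressed under a CMV promoter in HeLa cells that make miR-21 endogenously, reports miRNA modulation after 48 h compound exposure up to approximately 40uM final.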
TDP1 cell noCPT: qHTS for Inhibitors of human tyrosyl-DNA phosphodiesterase 1 (TDP1): qHTS in cells in absence of CPT | DT40 Tdp1-/- hTDP1 cells, no CPT, ATP luminescence, 48 h | Potency, µM (top dose mostly 46.2 µM), actives largely listed as inhibitors | 420,000 tested, 15% active | AID 686978, 2013; also: nearly all actives have a fitted effect of over 55% in size
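Stably hTDP1-transfected Tdp1-null chicken DT40 cells were treated with library compounds minus camptothecin and grown for at least 48 hr at 37 °C, after which cellular ATP was quantified by luminescence.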
uPA generation: qHTS for Inhibitors of Cell Surface uPA Generation; cell surface uPA generation assay, qHTS; Potency, µM (doses to about 38.3 µM), hits mostly inhibitors; 330,000 tested, 0.31% active; AID 540303, 2011; active = well fitted inhibition curve with a large enough effect; inconclusive = small, poorly fitted or top-dose-only effect; inactive = no such curve, though single readings can be large or run the other way; tested in mouse RAW 264.7 cells; also: nearly all actives have a fitted effect of over 55% in size
Each line names hits and unclear results; the compound was inactive in the other large screens; ! = a repeat was not active. Unless noted, calls follow the shape of the dose curve; as a rule, active = well fitted curve in the direction sought with a large enough effect; inconclusive = small, poorly fitted or top-dose-only effect, or another doubt; inactive = no such curve, though single readings can be large; an effect the other way counts as inactive or inconclusive.

NC(=O)CC(NC(=O)c1ccccc1)c1ccc(NCc2ccc(F)cc2)c([N+](=O)[O-])c1 (configuration not stated)	TDP1 cell CPT 18.4µM, TDP1 cell noCPT inconclusive
CCn1c(COc2cccc(C)c2)nnc1SCC(=O)N1CCCC1	none
CC(C)c1ccc(NC(=O)CN2C(=O)COc3ccc(S(=O)(=O)N4CCCCCC4)cc32)cc1	TDP1 cell CPT 2.6µM, TDP1 cell noCPT 3.7µM (no result: uPA generation)
Cc1cccc(C(=O)N[C@H](C(=O)OCC(=O)NC(=O)c2cccn2C)C(C)C)c1	TDP1 cell noCPT inconclusive
COc1ccccc1C(NC(C)=O)c1cc(Cl)c2cccnc2c1O (configuration not stated)	TDP1 cell CPT 1.6µM, TDP1 cell noCPT 2.3µM (no result: TDP1 inh)
COc1ccc(/C=C/C(=O)Nc2ccccc2Cl)cc1S(=O)(=O)N1CCOCC1	TDP1 cell CPT inconclusive, TDP1 cell noCPT inconclusive
COc1cccc(OCc2nc3ccccc3n2CCOc2ccccc2C)c1	TDP1 cell CPT inconclusive, TDP1 cell noCPT inconclusive (no result: uPA generation)
CCn1c(=O)n(CC)c2cc(N3CCCC3)c(NC(=O)c3cccc(C)c3)cc21	TDP1 cell CPT 21µM, TDP1 cell noCPT 16µM
O=C1NC(c2cccc3ccccc23)Nc2ccc(Cl)cc21 (configuration not stated)	TDP1 cell CPT 0.46µM, TDP1 cell noCPT 0.58µM (no result: TDP1 inh, miR-21 reporter)
CCc1ccc(S(=O)(=O)NCc2cn3cccc(C)c3n2)s1	TDP1 cell CPT 18µM, TDP1 cell noCPT 16µM
CCN(CC(=O)Nc1ccccc1C(F)(F)F)C(=O)CCOc1ccccc1C	none (no result: miR-21 reporter)
c1ccc(N/N=C2\CCCc3ccccc32)nc1	none
CCCNC(=O)c1ccc(N2CCC3(CC2)CC(c2ccccc2)=NO3)c(NC(=O)c2ccc(Br)cc2)c1	TDP1 cell CPT inconclusive (no result: TDP1 inh)
Cc1nc2ccccc2c2c(N)c3ccccc3n12	TDP1 cell CPT inconclusive, TDP1 cell noCPT 21µM
O=c1cc(-c2ccccc2)oc2ccc(Cl)cc12	none (no result: TDP1 inh, miR-21 reporter)
CCC(=O)c1ccc(NC(C)=O)cc1O	none
C/C(=N\Nc1cc(C)nc(NCc2ccccc2)n1)c1cccc([N+](=O)[O-])c1	TDP1 cell CPT 8.2µM, TDP1 cell noCPT 2.91µM
CCOc1ccc(OCC)c(NC(=O)C2CCN(S(=O)(=O)c3c(C)noc3/C=C/c3ccccc3F)CC2)c1	none (no result: uPA generation)
Cn1c(=O)n(C)c2cc(N3CCCCC3)c(NC(=O)c3c(F)cccc3F)cc21	TDP1 cell CPT 13µM, TDP1 cell noCPT 26µM (no result: uPA generation)
C=CCOC(=O)C(C#N)c1nc2ccccc2nc1N1CCN(Cc2ccccc2)CC1 (configuration not stated)	TDP1 cell CPT inconclusive, TDP1 cell noCPT 23µM
COc1cccc(/C=C/C(=O)N2CC(C)OC(C)C2)c1OC (configuration not stated)	none
c1ccc2nc(NN=C3CCCCC3)ccc2c1	TDP1 cell CPT inconclusive, TDP1 cell noCPT inconclusive (no result: TDP1 inh, miR-21 reporter)
CN(CC(=O)Nc1ccccc1C(F)(F)F)C(=O)c1ccc2c(=O)n3c(nc2c1)CCC3	none (no result: miR-21 reporter)
CN(C)S(=O)(=O)c1cccc(N=c2scc(-c3ccc4c(c3)NC(=O)CO4)n2CC2CCCO2)c1 (configuration not stated)	TDP1 cell CPT 6.5µM, TDP1 cell noCPT 7.3µM
CCOC1=C2[C@@H](CN(S(=O)(=O)c3ccc(C)cc3)[C@H]2c2cccc3ccccc23)[C@H]2C(=O)N(C3CCCCC3)C(=O)[C@H]2C1	TDP1 cell CPT 13µM, TDP1 cell noCPT 10µM (no result: TDP1 inh, miR-21 reporter, uPA generation)
COC(=O)[C@@]1(Sc2ccc(C)cc2)CC(=O)N[C@@H]1c1ccco1	none (no result: TDP1 inh, miR-21 reporter, uPA generation)
CSCC[C@H](NC(=O)c1ccc(Cl)c(S(=O)(=O)N2CCCC2)c1)c1nc2ccccc2[nH]1	TDP1 cell CPT inconclusive, TDP1 cell noCPT inconclusive
COc1ccc([C@@H]2Sc3ccccc3N(CCN(C)C)C(=O)[C@@H]2OC(C)=O)cc1	TDP1 cell CPT inconclusive, TDP1 cell noCPT 27µM!
C/C(=N\NC(=O)c1ccc(O)cc1O)c1cccnc1	none
CC1C(=O)Nc2ccc(S(=O)(=O)N3CCN(c4cccc(C(F)(F)F)c4)CC3)cc2NC1=O (configuration not stated)	TDP1 cell CPT 26µM
CCC(=O)N(Cc1cc2c(C)cc(C)cc2[nH]c1=O)C1CCCCC1	TDP1 cell CPT inconclusive, TDP1 cell noCPT inconclusive
Cc1ccccc1CN1C(=O)c2ccccc2S(=O)c2ccc(C(=O)NC3CCC(C)CC3)cc21 (configuration not stated)	TDP1 cell CPT inconclusive (no result: uPA generation)
CC(=O)Oc1ccc(C(=O)Nc2ccc3c(c2)OCCO3)cc1	TDP1 cell CPT 14.6µM, TDP1 cell noCPT 13µM (no result: TDP1 inh)
CCc1c(-c2ccc(Cl)cc2)ncn1Cc1cccc(-c2ccccc2)c1	TDP1 cell CPT 6.5µM, TDP1 cell noCPT 7.3µM (no result: TDP1 inh, miR-21 reporter, uPA generation)
CCc1ccccc1N(CC(=O)NCc1ccco1)C(=O)c1snc(C(N)=O)c1N	TDP1 cell CPT inconclusive, TDP1 cell noCPT 18µM
O=c1c(S(=O)(=O)c2ccccc2)cn(Cc2ccccc2)c2cc(N3CCOCC3)c(F)cc12	TDP1 cell CPT 21µM, TDP1 cell noCPT inconclusive (no result: uPA generation)
COc1ccc2[nH]c3c(c2c1)CCN1C(=O)N([C@@H](C)C(=O)NCc2ccc(C)cc2)C(=O)[C@]31C	TDP1 cell noCPT inconclusive (no result: TDP1 inh)
COc1ccc(OC)c(C2CC(=O)c3c([nH]c(C(=O)OCC4CCCO4)c3C)C2)c1 (configuration not stated)	TDP1 cell CPT 5.8µM, TDP1 cell noCPT 5.2µM, uPA generation inconclusive
COc1ccc(C(=O)CCNc2ccc3c(c2)OCCO3)cc1	TDP1 cell CPT 14.6µM, TDP1 cell noCPT 13µM
Cc1ccc(-c2nc(Nc3ccc(N4CCOCC4)cc3)c3ccccc3n2)cc1	TDP1 cell CPT inconclusive, TDP1 cell noCPT 23µM (no result: TDP1 inh)
O=C(NCCO)c1cc(-c2cc(C(=O)NCCO)c3ccccc3n2)nc2ccccc12	none (no result: TDP1 inh)
CCOCCc1nnc(NC(=O)C2CC(=O)N(CCc3ccc(F)cc3)C2)s1 (configuration not stated)	none
CCCOc1ccc2c(c1)C(=NN=C(N)N)c1cc(OCCC)ccc1-2	TDP1 cell CPT 26µM, miR-21 reporter inconclusive, TDP1 cell noCPT 23µM (no result: TDP1 inh)
CCNC(=O)CCCN1C(=O)CCn2nc(-c3cccn3C)cc21	none (no result: uPA generation)
CC12CN3CC(C)(CN(C1)C3c1ccc(Br)cc1)C2 (configuration not stated)	none
COc1ccc(OCC(O)CN2CC(C)OC(C)C2)cc1 (configuration not stated)	none
O=C(CC1(O)C(=O)Nc2ccc(Br)cc21)c1ccccc1 (configuration not stated)	TDP1 cell CPT inconclusive, TDP1 cell noCPT 26µM (no result: TDP1 inh, miR-21 reporter, uPA generation)
c1cncc(Nc2c3ccccc3nc3ccccc23)c1	TDP1 cell CPT inconclusive, TDP1 cell noCPT 15µM (no result: TDP1 inh)
CC1(C)CC2(CC(c3ccccc3)Oc3cc(O)ccc32)NC(=O)N1 (configuration not stated)	none (no result: TDP1 cell CPT, TDP1 cell noCPT, uPA generation)
